From PubChem BioAssay (NCI)
The panel holds about 79,000 compounds, 15% with a hit somewhere; the sample as a whole holds those more often. Calls of active or inactive are those of the source. No stated cut-off is given here; in the data, active means growth inhibition above about 70%; inactive means the rest.

Key:
[1] = NCI Yeast Anticancer Drug Screen. Data for the rad50 strain (AID 155);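 further: 0% = growth of vehicle-only cultures of the same strain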; conditions: S. cerevisiae rad50 strain growth inhibition, hits give high values
Summary of the method: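 DNA repair mutant yeast, compound exposure, growth read-out; inhibition is taken relative to vehicle.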

[2] = NCI Yeast Anticancer Drug Screen. Data for the mec2-1 strain (AID 157); conditions: S. cerevisiae mec2-1 strain, hits give high values
Summary of the method: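 Test agents were screened against the mec2-1 yeast strain, with defined DNA repair or cell cycle alteration. Growth was scored as inhibition against vehicle-only controls.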

[3] = NCI Yeast Anticancer Drug Screen. Data for the sgs1 mgt1 strain (AID 161);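 further: 0% = growth of cultures given vehicle only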; conditions: S. cerevisiae sgs1 mgt1 strain, hits give high values
Summary of the method: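 Inhibition of yeast growth, normalised to vehicle-treated controls, is reported for a strain bearing genetic alterations in DNA damage repair.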

[4] = NCI Yeast Anticancer Drug Screen. Data for the cln2 rad14 strain (AID 165);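 further: 0% = growth equal to vehicle treated cultures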; conditions: S. cerevisiae cln2 rad14 strain, hits give high values
Summary of the method: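 Growth of compound-exposed yeast (cln2 rad14 genotype) measured and expressed as inhibition relative to vehicle.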

[5] = NCI Yeast Anticancer Drug Screen. Data for the bub3 strain (AID 167); conditions: S. cerevisiae bub3 mutant strain, hits give high values
Summary of the method: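 In this screen, a yeast mutant lacking normal mitotic checkpoint function is challenged with compound. Relative growth versus vehicle gives the inhibition value.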

[6] = NCI Yeast Anticancer Drug Screen. Data for the mlh1 rad18 strain (AID 175); conditions: S. cerevisiae mlh1 rad18 strain growth inhibition, hits give high values
Summary of the method: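 In this whole-cell yeast screen, a strain with altered DNA damage repair is challenged with compound, and its growth is measured against matched vehicle-treated controls.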

[7] = at 5.0 µM (retest, dose inferred, filed as 0.5)
[8] = at 50.0 µM (retest, dose inferred, filed as 5.0)

Measured: growth inhibition

Nc1ccc2c(c1)CN1C(=O)c3ccccc3C1=N2
inactive: [1]; [7] 24% | [1]; [8] 54% | [1]; at 50.0 µM 67.3% | [2]; [7] 8% | [2]; [8] 22% | [2]; at 50.0 µM 34.6% | [3]; [7] -3% | [3]; [8] 12% | [3]; at 50.0 µM 5.55% | [4]; [7] 23% | [4]; [8] 18% | [4]; at 50.0 µM 36.6% | [5]; [7] 3% | [5]; [8] 19% | [5]; at 50.0 µM 22.4% | [6]; [7] 11% | [6]; [8] 19% | [6]; at 50.0 µM 46%

CC=CCOc1cc(NC(=S)OC(C)C)ccc1Cl (mixture of isomers)
inactive: [1]; [7] 28% | [2]; [7] 18% | [3]; [7] 31% | [4]; [7] 22% | [5]; [7] 27% | [6]; [7] 25%
active: [1]; [8] 94% | [1]; at 50.0 µM 79.2% | [2]; [8] 97% | [2]; at 50.0 µM 89.2% | [3]; [8] 92% | [3]; at 50.0 µM 88.4% | [4]; [8] 96% | [4]; at 50.0 µM 90% | [5]; [8] 97% | [5]; at 50.0 µM 89.7% | [6]; [8] 96% | [6]; at 50.0 µM 85.8%

FC(F)(F)COP1(OCC(F)(F)F)=NP(OCC(F)(F)F)(OCC(F)(F)F)=NP(c2ccccc2)(c2ccccc2)=N1
inactive: [1]; [7] 0% | [1]; [8] -4% | [1]; at 50.0 µM 25.9% | [2]; [7] -1% | [2]; [8] -1% | [2]; at 50.0 µM 25.4% | [3]; [7] 3% | [3]; [8] -1% | [3]; at 50.0 µM 38.1% | [4]; [7] 2% | [4]; [8] -6% | [4]; at 50.0 µM 2.45% | [5]; [7] -5% | [5]; [8] -8% | [5]; at 50.0 µM -3.05% | [6]; [7] 11% | [6]; [8] 0% | [6]; at 50.0 µM 56.1%

S=C(S)NCCN1CCNCC1
inactive: [1]; [7] 9% | [1]; [8] -14% | [1]; at 50.0 µM 36.8% | [2]; [7] -20% | [2]; [8] -10% | [2]; at 50.0 µM -38.1% | [3]; [7] 0% | [3]; [8] -16% | [3]; at 50.0 µM -27.9% | [4]; [7] -3% | [4]; [8] 1% | [5]; [7] -6% | [5]; [8] -11% | [5]; at 50.0 µM -40.6% | [6]; [7] -4% | [6]; [8] -1% | [6]; at 50.0 µM -10.3%
active: [4]; at 50.0 µM 73.8%

CCCCCCCCCCCCCCSC(=N)N
inactive: [1]; at 50.0 µM 66.3% | [2]; [7] 65% | [3]; at 50.0 µM 45.5% | [4]; [7] 41% | [4]; at 50.0 µM 54.5%
active: [1]; [7] 99% | [1]; [8] 95% | [2]; [8] 97% | [2]; at 50.0 µM 98.5% | [3]; [7] 100% | [3]; [8] 95% | [4]; [8] 95% | [5]; [7] 100% | [5]; [8] 96% | [5]; at 50.0 µM 98.7% | [6]; [7] 95% | [6]; [8] 96% | [6]; at 50.0 µM 97.7%

Cc1[nH]nc(C(F)(F)F)c1N=NN1CCOCC1
inactive: [1]; [7] 62% | [3]; [7] 55% | [4]; [7] 47% | [5]; [7] 19%
active: [1]; [8] 99% | [1]; at 50.0 µM 99.2% | [2]; [7] 89% | [2]; [8] 99% | [2]; at 50.0 µM 99.7% | [3]; [8] 99% | [3]; at 50.0 µM 99.5% | [4]; [8] 99% | [4]; at 50.0 µM 99.5% | [5]; [8] 99% | [5]; at 50.0 µM 99.4% | [6]; [7] 79% | [6]; [8] 99% | [6]; at 50.0 µM 99.5%

Cc1c(O)c2c(c(O)c1Br)C(=O)C=CC2=O
inactive: [4]; [7] 49%
active: [1]; [7] 88% | [1]; [8] 96% | [1]; at 50.0 µM 70.8% | [2]; [7] 93% | [2]; [8] 98% | [2]; at 50.0 µM 90.5% | [3]; [7] 74% | [3]; [8] 98% | [3]; at 50.0 µM 90.5% | [4]; [8] 97% | [4]; at 50.0 µM 87.3% | [5]; [7] 98% | [5]; [8] 98% | [5]; at 50.0 µM 89.1% | [6]; [7] 96% | [6]; [8] 97% | [6]; at 50.0 µM 90.8%

O=C(Cc1ccccc1)NC(C(=O)c1ccccc1)c1ccccc1 (configuration not stated)
inactive: [1]; [7] 36% | [1]; [8] 55% | [2]; [7] 21% | [2]; [8] 40% | [2]; at 50.0 µM 31.1% | [3]; [7] 36% | [3]; [8] 47% | [4]; [7] 25% | [4]; [8] 26% | [4]; at 50.0 µM 57% | [5]; [7] 48% | [6]; [7] 35% | [6]; [8] 53%
active: [1]; at 50.0 µM 75.5% | [3]; at 50.0 µM 72.2% | [5]; [8] 72% | [5]; at 50.0 µM 83.2% | [6]; at 50.0 µM 73.7%

Oc1cccc(Oc2cccc(Oc3ccccc3)c2)c1
active: [1]; [8] 99% | [1]; at 50.0 µM 99.4% | [2]; [8] 99% | [2]; at 50.0 µM 99.3% | [3]; [8] 99% | [3]; at 50.0 µM 99.5% | [4]; [8] 99% | [4]; at 50.0 µM 99% | [5]; [8] 99% | [5]; at 50.0 µM 99.4% | [6]; [8] 99% | [6]; at 50.0 µM 99.3%
inactive: [1]; [7] 1% | [2]; [7] 1% | [3]; [7] -6% | [4]; [7] -23% | [5]; [7] 30% | [6]; [7] 2%
